Data taken from PubChem BioAssay (NCATS).
Unmarked numbers belong to inactive results. Results filed as inconclusive are left out. A call without a number means that no potency is given here. The source made the active and inactive calls. Unless noted, the call rests on the fitted dose curve; in most records, active means well fitted curve in the direction sought with a large enough effect; inconclusive means small, poorly fitted or top-dose-only effect, or another doubt; inactive means no such curve, though single readings can be large; an effect the other way counts as inactive or inconclusive.

Columns and labels:
[1] = molecular target: ATP-dependent 6-phosphofructokinase (Trypanosoma brucei brucei) (UniProt O15648); test: qHTS Assay to Find Inhibitors of T. brucei phosphofructokinase: hit validation (AID 492961);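 further: luminescence reports ADP formed as PFK phosphorylates fructose-6-phosphate with ATP; series mostly up to about 51 µM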
How it was run: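 Measures ADP output of PFK (1.25 nM) at 0.1 mM ATP, 0.5 mM F6P, pH 8.0 TEA buffer with 5 mM MgCl2. No-enzyme wells define full inhibition; uninhibited enzyme wells define zero.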

[2] = molecular target: Ubiquitin carboxyl-terminal hydrolase 1 (Homo sapiens) (UniProt O94782); test: Inhibitors of USP1/UAF1: Pilot qHTS (AID 504865); further: nearly all actives have a fitted effect of over 35% in size; further: potency means the concentration at half of the fitted maximal effect
How it was run: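 Deubiquitinase activity followed as kinetic rhodamine fluorescence release from 150 nM Ub-Rho. 1 nM USP1/UAF1 with compound, after 15 min room-temperature preincubation, in HEPES pH 7.8 buffer containing TCEP, EDTA, BSA and Tween-20.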

[3] = molecular target: Thyrotropin receptor (Homo sapiens) (UniProt P16473); test: qHTS Assay for Antagonists of the Thyroid Stimulating Hormone Receptor (AID 488980); further: series mostly up to about 58 µM
How it was run: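 Inhibition of cAMP raised by EC80 TSH (4 nM final) was read by HTRF, with lysate cAMP competing against cAMP-d2 for cryptate antibody after 30 min at room temperature. The cells were transfected HEK293 held in phosphodiesterase inhibitor RO 20-1724 at 70 uM.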

[4] = molecular target: Thyrotropin-releasing hormone receptor (Homo sapiens) (UniProt P34981); test: qHTS for Small Molecule Agonists and Allosteric Enhancers of Human TRH Receptor: Validation Screen for Agonists (AID 493127;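 active means calcium activation more than 3 SD above the typical response in the agonist read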;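 further: intracellular calcium rise by fluo-8 fluorescence before TRH EC20 addition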); details: TRH receptor agonist cell assay; at 2 µM; hits give high values
How it was run: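 Compounds are added by online pintool to dye-loaded TRHR cells while fluorescence is recorded every second. A rise in calcium signal during the agonist read marks activation; a later 10 nM TRH addition (EC20) serves the separate enhancer mode.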

[5] = molecular target: Galactokinase (Homo sapiens) (UniProt P51570); test: qHTS Validation Assay for Inhibitors of Human Galactokinase (GALK) (AID 493189)
How it was run: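 Inhibition was measured as remaining ATP, detected by luciferase luminescence after a 1 h room-temperature reaction. Final conditions: 5 nM GALK, 100 uM galactose, 35 uM ATP, pH 8.0 HEPES buffer.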

[6] = Validation screen for small molecules that induce DNA re-replication in SW480 colon adenocarcinoma cells (AID 504364)
How it was run: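 Image-based qHTS: compounds were incubated with SW480 cells for 48 hr, nuclei stained with Hoechst, and per-nucleus fluorescence intensity scanned to flag cells with excess DNA content.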

ATP-dependent 6-phosphofructokinase (Trypanosoma brucei brucei), sequence (O15648 whole entry, looked up): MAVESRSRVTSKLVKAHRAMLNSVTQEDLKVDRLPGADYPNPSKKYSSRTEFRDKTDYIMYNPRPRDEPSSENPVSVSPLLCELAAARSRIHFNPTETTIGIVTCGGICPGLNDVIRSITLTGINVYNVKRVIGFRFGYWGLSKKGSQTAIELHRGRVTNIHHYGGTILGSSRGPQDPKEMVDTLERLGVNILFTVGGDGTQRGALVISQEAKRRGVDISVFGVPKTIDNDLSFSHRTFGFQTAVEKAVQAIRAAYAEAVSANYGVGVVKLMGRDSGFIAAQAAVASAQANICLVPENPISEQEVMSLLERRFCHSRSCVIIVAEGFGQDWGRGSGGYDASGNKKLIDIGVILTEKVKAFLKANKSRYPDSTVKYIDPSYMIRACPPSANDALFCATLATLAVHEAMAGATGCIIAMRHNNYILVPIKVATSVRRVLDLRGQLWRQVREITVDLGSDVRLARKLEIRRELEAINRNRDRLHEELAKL
Ubiquitin carboxyl-terminal hydrolase 1 (Homo sapiens), sequence (O94782 whole entry, looked up): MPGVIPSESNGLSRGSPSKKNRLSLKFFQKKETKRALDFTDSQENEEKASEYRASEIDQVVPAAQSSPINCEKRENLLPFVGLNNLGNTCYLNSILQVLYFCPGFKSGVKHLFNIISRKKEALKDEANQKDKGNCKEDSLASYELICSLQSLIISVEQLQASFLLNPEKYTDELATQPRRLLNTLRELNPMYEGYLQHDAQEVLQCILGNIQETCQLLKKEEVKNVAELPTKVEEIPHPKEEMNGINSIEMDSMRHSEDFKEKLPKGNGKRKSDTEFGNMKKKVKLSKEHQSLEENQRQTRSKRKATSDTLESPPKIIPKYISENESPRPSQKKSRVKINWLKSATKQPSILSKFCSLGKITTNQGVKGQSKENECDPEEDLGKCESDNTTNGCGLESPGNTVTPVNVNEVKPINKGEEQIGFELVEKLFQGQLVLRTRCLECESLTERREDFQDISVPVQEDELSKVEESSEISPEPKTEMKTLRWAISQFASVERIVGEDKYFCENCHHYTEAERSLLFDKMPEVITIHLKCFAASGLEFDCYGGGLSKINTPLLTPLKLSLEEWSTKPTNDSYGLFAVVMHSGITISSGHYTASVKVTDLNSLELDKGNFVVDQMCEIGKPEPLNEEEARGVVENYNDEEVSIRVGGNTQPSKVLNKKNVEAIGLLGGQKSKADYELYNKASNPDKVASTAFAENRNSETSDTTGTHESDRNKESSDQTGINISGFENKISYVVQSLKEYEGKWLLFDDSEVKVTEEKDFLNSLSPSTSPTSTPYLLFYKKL
Thyrotropin receptor (Homo sapiens), sequence (P16473 whole entry, looked up): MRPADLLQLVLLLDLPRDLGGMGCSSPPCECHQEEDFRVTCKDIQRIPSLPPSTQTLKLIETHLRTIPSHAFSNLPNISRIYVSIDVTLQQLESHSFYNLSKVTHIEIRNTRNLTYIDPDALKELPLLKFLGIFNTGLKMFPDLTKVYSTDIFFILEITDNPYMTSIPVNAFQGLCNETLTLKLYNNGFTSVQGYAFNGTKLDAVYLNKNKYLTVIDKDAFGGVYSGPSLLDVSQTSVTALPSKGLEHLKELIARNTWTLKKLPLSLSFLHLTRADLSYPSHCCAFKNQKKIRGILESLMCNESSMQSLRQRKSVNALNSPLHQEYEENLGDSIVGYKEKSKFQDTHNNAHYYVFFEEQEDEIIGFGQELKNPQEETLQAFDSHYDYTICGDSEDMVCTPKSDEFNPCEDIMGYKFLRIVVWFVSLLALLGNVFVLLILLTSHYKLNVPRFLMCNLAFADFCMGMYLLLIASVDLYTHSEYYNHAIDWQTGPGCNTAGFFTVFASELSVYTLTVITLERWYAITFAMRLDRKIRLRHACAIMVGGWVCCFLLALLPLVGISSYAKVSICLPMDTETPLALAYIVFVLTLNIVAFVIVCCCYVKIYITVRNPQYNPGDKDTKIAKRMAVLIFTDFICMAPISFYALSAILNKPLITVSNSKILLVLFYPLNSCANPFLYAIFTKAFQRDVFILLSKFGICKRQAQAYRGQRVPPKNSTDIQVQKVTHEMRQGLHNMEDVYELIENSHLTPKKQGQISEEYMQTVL
Galactokinase (Homo sapiens), sequence (P51570 whole entry, looked up): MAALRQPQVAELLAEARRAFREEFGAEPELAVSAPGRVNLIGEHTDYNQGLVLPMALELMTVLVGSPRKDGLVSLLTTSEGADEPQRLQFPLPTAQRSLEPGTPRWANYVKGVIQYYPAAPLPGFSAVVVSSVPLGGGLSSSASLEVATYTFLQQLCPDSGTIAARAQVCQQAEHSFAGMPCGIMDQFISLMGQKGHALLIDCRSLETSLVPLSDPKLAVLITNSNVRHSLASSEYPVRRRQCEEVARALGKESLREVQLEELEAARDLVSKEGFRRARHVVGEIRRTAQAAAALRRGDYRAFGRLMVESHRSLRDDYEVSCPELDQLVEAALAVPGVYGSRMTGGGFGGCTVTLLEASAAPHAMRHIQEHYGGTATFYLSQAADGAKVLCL
Thyrotropin-releasing hormone receptor (Homo sapiens), sequence (P34981 whole entry, looked up): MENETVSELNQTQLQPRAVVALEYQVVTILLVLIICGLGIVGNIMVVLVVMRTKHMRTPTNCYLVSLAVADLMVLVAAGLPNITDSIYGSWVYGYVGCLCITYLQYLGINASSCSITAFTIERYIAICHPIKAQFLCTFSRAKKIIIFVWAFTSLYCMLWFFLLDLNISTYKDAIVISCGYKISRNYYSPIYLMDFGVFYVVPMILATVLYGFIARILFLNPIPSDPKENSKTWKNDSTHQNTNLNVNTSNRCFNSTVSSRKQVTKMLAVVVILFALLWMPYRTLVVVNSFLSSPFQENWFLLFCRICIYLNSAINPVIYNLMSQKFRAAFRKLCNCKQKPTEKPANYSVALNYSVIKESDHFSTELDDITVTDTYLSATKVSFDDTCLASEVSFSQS

With `Nc1ccc(C(=O)Oc2ccccc2)c(O)c1` the outcome [1] was “inactive”.
With `COc1ccccc1Oc1c(NS(=O)(=O)c2ccc(C(C)(C)C)cc2)nc(-c2ncccn2)nc1OCCO` the outcome [1] was “inactive” and the Potency [2] was “inactive”.
For `O=C(O)CCC(=O)O`, the outcome [1] was “inactive” and the Potency [2] was “inactive”.
In the case of `COc1ccc(Cc2cnc(N)nc2N)cc1OC`, the outcome [1] was “inactive” and the Potency [2] was “inactive”.
In the case of `Cc1cc(C)c(NC(=O)CN(CC(=O)O)CC(=O)O)c(C)c1Br`, the outcome [1] was “inactive” and the Potency [2] was “inactive”.
In the case of `O=C(O)Cn1c(C(=O)Nc2nc(-c3ccccc3Cl)cs2)cc2ccccc21`, the outcome [1] was “inactive” and the Potency [2] was 79.4 µM (active).
With `O=C(NCCCN1CCOCC1)c1ccc(Cl)cc1` the outcome [1] was “inactive” and the Potency [2] was “inactive”.
In the case of `CC(=O)SC[C@@H](Cc1ccccc1)C(=O)NCC(=O)OCc1ccccc1`, the outcome [1] was “inactive”.
With `NNc1nnc(NN)c2ccccc12` the outcome [1] was “inactive” and the Potency [2] was “inactive”.
For `COc1ccc2cc(CCC(C)=O)ccc2c1`, the outcome [1] was “inactive” and the Potency [2] was “inactive”.
With `Cc1c(I)c(=O)n(-c2ccccc2)n1C` the outcome [1] was “inactive” and the Potency [2] was “inactive”.
For `Cc1c(C)c2c(c(C)c1OC(=O)c1cccnc1)CC[C@@](C)(CCC[C@H](C)CCC[C@H](C)CCCC(C)C)O2`, the outcome [1] was “inactive” and the Potency [2] was “inactive”.
For `CN1C(C)(C)CCCC1(C)C`, the outcome [3] was “inactive”, the activation [4] was 0.688% and the outcome [5] was “inactive”. The outcome [6] was “inactive” and the Potency [2] was “inactive”.
For `CCc1cccc(CC)c1NC(=O)CN(CC(=O)O)CC(=O)O`, the outcome [1] was “inactive” and the Potency [2] was “inactive”.
With `Cc1c(NC(=O)c2cccnc2)c(=O)n(-c2ccccc2)n1C` the outcome [1] was “inactive”.
With `CN1CCCN=C1COC(=O)C(O)(c1ccccc1)C1CCCCC1` (centres undefined) the outcome [1] was “inactive” and the Potency [2] was “inactive”.
For `CC(=O)OC[C@H]1O[C@@](COC(C)=O)(O[C@H]2O[C@H](COC(C)=O)[C@@H](OC(C)=O)[C@H](OC(C)=O)[C@H]2OC(C)=O)[C@@H](OC(C)=O)[C@@H]1OC(C)=O`, the outcome [1] was “inactive” and the Potency [2] was “inactive”.
